Where “and” joins values, the source holds several entries; their conditions need not be identical. Identical values can stand only once. Hit rate of the full screen: of about 5,500 compounds, about 2,000 (36%) were called active. Not shown: some 18% with an inconclusive outcome. Rule as the data show it: active = normalized growth mostly below about 0.91 (no sharp cut-off); inconclusive = no clear call, values can overlap the other calls; inactive = mostly above about 0.92. The list shows a part of the results.
Assay: chemical genetic growth profiling, strain panel (AID 1159580);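 also: tested at 20 µM; growth read once vehicle control cultures reached saturation at 30 °C; 1 = growth at the plate median or of vehicle wells; lower values mean less growth of the strain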
Conditions: S. cerevisiae deletion strains, growth OD

Measured: normalized growth

CCN1CCN(C(=O)NC(C(=O)N[C@@H]2C(=O)N3[C@@H]2SC(C)(C)[C@@H]3C(=O)O)c2ccccc2)C(=O)C1=O (stereo partly specified)
inactive: locus YAL013W, strain DEP1, hits give low values 1.01 | locus YAL021C, strain ccr4, hits give low values 1 | locus YAL026C, strain drs2, hits give low values 0.999 | locus YAL030W, strain snc1, hits give low values 1.01 | locus YBL061C, strain skt5, hits give low values 0.999 | locus YBR009C, strain hhf1, hits give low values 1.02 | locus YBR021W, strain FUR4, hits give low values 1.01 | locus YBR023C, strain chs3, hits give low values 1.01 | locus YBR171W, strain sec66, hits give low values 1 | locus YBR229C, strain ROT2, hits give low values 1.01 | locus YBR231C, strain swc5, hits give low values 0.98 | locus YBR279W, strain paf1, hits give low values 1 | locus YCL011C, strain gbp2, hits give low values 1.02 | locus YCL016C, strain dcc1, hits give low values 1 | locus YCL029C, strain bik1, hits give low values 1.02 | locus YCL061C, strain MRC1, hits give low values 0.995 | locus YCL069W, strain vba3, hits give low values 0.99 | locus YCR088W, strain abp1, hits give low values 1 | locus YDL005C, strain med2, hits give low values 0.988 | locus YDL035C, strain GPR1, hits give low values 0.988 | locus YDL040C, strain nat1, hits give low values 0.989 | locus YDL074C, strain BRE1, hits give low values 0.993 | locus YDL101C, strain DUN1, hits give low values 1.02 | locus YDL134C, strain PPH21, hits give low values 1.01 | locus YDL185W, strain tfp1, hits give low values 1.02 | locus YDL192W, strain arf1, hits give low values 1.01 | locus YDR001C, strain nth1, hits give low values 0.991 | locus YDR069C, strain doa4, hits give low values 0.997 | locus YDR101C, strain arx1, hits give low values 1.01 | locus YDR137W, strain rgp1, hits give low values 0.975 | locus YDR150W, strain NUM1, hits give low values 1.02 | locus YDR159W, strain sac3, hits give low values 1 | locus YDR162C, strain NBP2, hits give low values 0.997 | locus YDR195W, strain ref2 0.959 | locus YDR297W, strain sur2, hits give low values 0.996 | locus YDR318W, strain mcm21, hits give low values 1.02 | locus YDR334W, strain swr1, hits give low values 1 | locus YDR335W, strain msn5, hits give low values 0.999 | locus YDR388W, hits give low values 1.01 | locus YDR392W, strain spt3, hits give low values 1.03 | locus YDR502C, strain sam2, hits give low values 1.01 | locus YEL003W, strain gim4, hits give low values 1.01 | locus YEL037C, strain rad23, hits give low values 0.997 | locus YEL061C, strain CIN8 (second series), hits give low values 1 | locus YEL061C, strain CIN8, hits give low values 1.01 | locus YER015W, strain faa2, hits give low values 0.992 | locus YER016W, strain bim1, hits give low values 1 | locus YER110C, hits give low values 1.02 | locus YER111C, strain swi4, hits give low values 1 | locus YER155C, strain BEM2 (second series), hits give low values 0.993 | locus YER155C, strain BEM2, hits give low values 0.991 | locus YER167W, strain BCK2, hits give low values 1.01 | locus YFR010W, strain ubp6, hits give low values 0.984 | locus YGL078C, strain dbp3, hits give low values 1.01 | locus YGL086W, strain mad1, hits give low values 1.02 | locus YGL167C, strain pmr1, hits give low values 1 | locus YGL173C, strain kem1, hits give low values 0.991 | locus YGL227W, strain vid30, hits give low values 0.989 | locus YGL240W, strain doc1, hits give low values 0.975 | locus YGL248W, strain PDE1, hits give low values 1.01 | locus YGL253W, strain hxk2, hits give low values 0.999 | locus YGR078C, strain PAC10, hits give low values 1.02 | locus YGR135W, strain pre9, hits give low values 1 | locus YGR229C, strain SMI1, hits give low values 1 | locus YGR252W, strain gcn5, hits give low values 1.01 | locus YHR013C, strain ard1, hits give low values 0.975 | locus YHR027C, strain rpn1, hits give low values 0.996 | locus YHR030C, strain SLT2, hits give low values 1.01 and 1 | locus YHR079C, strain IRE1 (second series), hits give low values 1.02 | locus YHR079C, strain IRE1, hits give low values 1.01 | locus YHR094C, strain hxt1, hits give low values 1.01 | locus YHR129C, strain ARP1, hits give low values 1 | locus YHR142W, strain chs7, hits give low values 0.998 | locus YHR200W, strain rpn10, hits give low values 1.01 | locus YIL066C, strain RNR3, hits give low values 1.01 | locus YIL073C, strain SPO22, hits give low values 1.05 | locus YIL125W, strain kgd1, hits give low values 1.01 | locus YIR030C, strain dcg1, hits give low values 1.01 | locus YJL092W, strain hpr5, hits give low values 1 | locus YJL095W, strain BCK1 (second series), hits give low values 1 | locus YJL095W, strain BCK1, hits give low values 1 and 0.999 | locus YJL115W, strain asf1, hits give low values 0.996 | locus YJL129C, strain trk1, hits give low values 0.993 | locus YJL134W, strain LCB3, hits give low values 1.01 | locus YJL154C, strain vps35, hits give low values 1 | locus YJL164C, strain tpk1, hits give low values 0.99 | locus YJL166W, strain qcr8, hits give low values 0.992 | locus YJL168C, strain set2, hits give low values 1.01 | locus YJL187C, strain SWE1 (second series), hits give low values 1.03 | locus YJR043C, strain POL32, hits give low values 0.994 | locus YJR066W, strain TOR1, hits give low values 0.953
